Source: PubChem
Beta2AR agonist: activates human beta-2 adrenergic receptor causing internalization. P07550. Am2.2-beta2AR cells, FAP receptor internalization, flow cytometry. response, % (no concentration beside the values). 340,000 tested, 0.43% active. AID 504454;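 active = response above a set limit, near 3 SD of response in nonfluorescent compounds, cut at about 42% in these data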
NadD inh: NadD (S. aureus) enzyme inhibition | inhibition, % at 20 µM | AID 602399 | purified NadD enzyme, colorimetric absorbance read-out | 360,000 tested, 0.78% active; in the data active = inhibition above about 26%
GRK2 inh: human GRK2 inhibition via aptamer displacement | bead flow cytometry, FAM-aptamer displacement from GRK2 | P25098 | inhibition of aptamer binding, % at 10 µM | 330,000 tested, 0.59% active;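 active = inhibition of aptamer binding above 40%, roughly 3 SD of noise, on plates passing a quality check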;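 note: median bead fluorescence of bound FAM aptamer so fluorescent compounds give negative values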
Target sequence (P25098 whole entry, looked up): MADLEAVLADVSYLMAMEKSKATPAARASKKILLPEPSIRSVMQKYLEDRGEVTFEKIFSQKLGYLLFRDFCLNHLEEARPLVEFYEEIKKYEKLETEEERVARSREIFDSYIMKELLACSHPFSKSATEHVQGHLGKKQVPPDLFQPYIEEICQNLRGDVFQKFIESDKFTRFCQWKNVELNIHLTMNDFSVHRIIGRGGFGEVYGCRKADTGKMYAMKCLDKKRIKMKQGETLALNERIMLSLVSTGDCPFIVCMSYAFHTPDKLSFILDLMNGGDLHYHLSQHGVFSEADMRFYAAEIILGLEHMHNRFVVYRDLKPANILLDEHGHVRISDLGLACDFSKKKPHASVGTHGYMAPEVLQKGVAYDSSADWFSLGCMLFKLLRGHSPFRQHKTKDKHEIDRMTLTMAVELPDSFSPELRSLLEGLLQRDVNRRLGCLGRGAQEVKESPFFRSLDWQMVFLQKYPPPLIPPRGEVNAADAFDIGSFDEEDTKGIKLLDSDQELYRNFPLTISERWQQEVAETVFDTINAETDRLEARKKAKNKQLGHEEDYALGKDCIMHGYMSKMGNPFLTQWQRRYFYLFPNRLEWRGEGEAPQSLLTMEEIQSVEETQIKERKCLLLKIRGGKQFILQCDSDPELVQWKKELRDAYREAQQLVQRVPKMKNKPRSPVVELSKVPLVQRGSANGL
PP1 inh: counter-screen for PP5 inhibitors: inhibitors of human PP1-alpha. inhibition, % at 6.7 µM. 320,000 tested, 0.9% active. P62136. purified PP1alpha, OMFP fluorescence;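 active = inhibition above the mean inhibition of all tested compounds plus 3 SD, computed separately for each screening campaign, cut at about 15% in these data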
Granule exo inh: lytic granule exocytosis inhibition; inhibition, % at 10 µM; 360,000 tested, 0.66% active; TALL-104 LAMP-1 surface exposure, flow cytometry; cells stimulated with thapsigargin and PMA;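 active = inhibition above about 55%, limit read from the data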
GRK2 inh confirm: human GRK2 inhibition confirmation, cherry pick 1; aptamer displacement, % at 10 µM; shares compounds with GRK2 inh; 2,000 tested, 4% active; bead-bound GRK2, FAM-aptamer displacement, flow cytometry;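 active = aptamer displacement above 40%, near three times the noise of non-fluorescent compounds, on plates passing quality checks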;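 note: negative values mostly reflect intrinsic compound fluorescence rather than true enhancement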
Aptamer quench 1: fluorescent aptamer quenching in GRK2 counter-screen dose response; shares compounds with GRK2 inh; Fluorescent RNA aptamer beads, flow cytometry; active compounds read high; fluorescence change (kMESF span), kMESF (concentration not given with the values); 110 tested, under 10 active; AID 504521;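 active = compounds whose bead fluorescence drops by more than 37 kMESF across the dose range, marking them as dye quenchers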
Aptamer quench SP: aptamer fluorescence quenching in GRK2 counter-screen | AID 504580 | 2,000 tested, under 10 active | Carboxyfluorescein RNA aptamer on beads, flow cytometry quenching; active compounds read low | fluorescence response (% of DMSO), % at 10 µM | shares compounds with GRK2 inh;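 active = compounds that quench the bead-bound fluorescent RNA probe, cutting fluorescence to under half of the solvent control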;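 note: counterscreen run without GRK2 so only probe quenching by compound is measured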
GRK2 confirm 2: confirmation of human GRK2 inhibitors binding RNA aptamer site; bead-bound GRK2, FAM-aptamer displacement, flow cytometry; inhibition of aptamer binding, % at 10 µM; AID 504782; shares compounds with GRK2 inh; 360 tested, under 10 active;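 active = inhibition of aptamer binding above 40%, about triple the noise seen with nonglowing compounds, on plates passing quality control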;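 note: negative values mostly come from compounds that fluoresce themselves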
FAM quench CP2: aptamer fluorescence quenching in GRK2 counter-screen. shares compounds with GRK2 inh. AID 588494. carboxyfluorescein RNA aptamer beads, flow cytometry quenching; active compounds read low. 360 tested, under 10 active. fluorescence response vs DMSO, % at 10 µM;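 active = response vs DMSO under 50%, meaning signal dropped by over half, treated as fluorescence quencher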;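 note: labelled aptamer on streptavidin beads without GRK2 as a quench counter-screen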
Each line names hits and unclear results; the compound was inactive in the other large screens (follow-up assays come after a bar, where shown). In the library only some 2.9% were active in any assay of this set; here they are far more common.

Cc1cccc(C)c1NC(=O)C1(C)CN(S(C)(=O)=O)CC(=O)N1Cc1ccc2c(c1)OCO2 (configuration not stated)	none (no result: Beta2AR agonist, NadD inh, GRK2 inh, PP1 inh)
O=C(CCCOc1ccc(Cl)cc1Cl)N/N=C/c1cccc([N+](=O)[O-])c1	none
O=C(O)Cc1ccc(-c2ccccc2-c2ccccc2)cc1	GRK2 inh 98.0 | GRK2 inh confirm inactive | Aptamer quench SP inactive
CCc1ccc(/C([O-])=C(/C(=S)NCCN2CCOCC2)[n+]2ccccc2)cc1	GRK2 inh 72 | GRK2 inh confirm inactive | Aptamer quench SP inactive
CC(=O)c1ccccn1	none
CSc1ccccc1C(=O)NCCCn1ccnc1	GRK2 inh 100 | GRK2 inh confirm inactive | Aptamer quench SP inactive
COCCNC(=O)C/C(C)=N/NC(=O)C(=O)NC1CCCCC1	GRK2 inh 57.0 | GRK2 inh confirm 86.1 | Aptamer quench 1 inactive | Aptamer quench SP inactive
O=C(NCc1ccccc1F)C1CCCN(S(=O)(=O)N2CCOCC2)C1 (configuration not stated)	none | GRK2 inh confirm inactive | Aptamer quench SP inactive
C=CCN=C(NC#N)SCC(=O)c1cccc(OC)c1	none
CC(C)Oc1cccc(C(=O)C2CCCN(Cc3cnc(N4CCOCC4)s3)C2)c1 (configuration not stated)	GRK2 inh 53.0 | GRK2 inh confirm inactive | Aptamer quench SP inactive
CCOC(=O)/C=C1\SCC(=O)N1CC(=O)NCc1ccc(OC)c(OC)c1	GRK2 inh 95 | GRK2 inh confirm inactive | Aptamer quench SP inactive
CCC(C)(C)NC(=O)CN(Cc1cccs1)C(=O)C(=O)Nc1ccc2c(c1)OCCO2	GRK2 inh 74 | GRK2 inh confirm inactive | Aptamer quench SP inactive
C=CCc1cccc2cc(C(=O)N3CCN(C(=O)c4ccccc4)CC3)c(=O)oc12	none
CC1CN(S(=O)(=O)c2cccc(C(=O)Nc3ccc(S(=O)(=O)NC4=NCCCCC4)cc3)c2)CC(C)O1 (configuration not stated)	none | GRK2 inh confirm inactive | Aptamer quench SP inactive
Cc1ccnn1CCC(=O)N1CCCC(CCC(=O)NCc2ccccc2F)C1 (configuration not stated)	none | GRK2 inh confirm inactive | Aptamer quench SP inactive
Nc1c2c(nc3ccccc13)CCCC2	none
COc1cc(CN2CCN(c3ccccc3C)CC2)cc([N+](=O)[O-])c1O	none
COC(=O)c1nccc2c1[nH]c1ccccc12	none
NS(=O)(=O)c1ccc(CCNCc2cc(Cl)ccc2OCc2ccccc2)cc1	none
COCCCNC(=O)C(=O)NC1CCCCCC1	none
CN(C)CCCN(C(=O)c1ccc(S(=O)(=O)N2CCc3ccccc32)cc1)c1nc2ccc(F)cc2s1	none
C=CCNc1sc(C(=O)c2ccccc2)c(N)c1-c1nc2ccccc2s1	none
CC(=O)N[C@@H](Cc1c[nH]c2ccccc12)C(=O)OCC(=O)Nc1ccc2c(c1)OCO2	none (no result: GRK2 inh, PP1 inh)
COc1ccc(Cl)cc1-c1cc(C(=O)Nc2ccc(C(C)(C)C)cc2)[nH]n1	none (no result: Beta2AR agonist, GRK2 inh, PP1 inh)
COc1ccc(C2=NN(C(=O)CSc3ncccn3)C(c3ccc(OC)cc3)C2)cc1 (configuration not stated)	none
Cc1nnc(SCc2ccc(CSc3nnc(C)c(=O)[nH]3)cc2)[nH]c1=O	none
Nc1ccc(CCNc2ncnc3c2ncn3[C@@H]2O[C@H](CO)[C@@H](O)[C@H]2O)cc1	none | GRK2 inh confirm inactive | Aptamer quench SP inactive
O=C(O)Cc1ccc(NC(=O)c2ccc(NC(=O)c3ccco3)cc2)cc1	GRK2 inh 48 | GRK2 inh confirm inactive | Aptamer quench SP inactive
CCCn1c(CN2CCCCC2CC)nc2c1c(=O)n(C)c(=O)n2C (configuration not stated)	GRK2 inh 47.0 | GRK2 inh confirm inactive | Aptamer quench SP inactive
CCCCC[C@@H](C)N1C[C@@H](COCc2ccccc2)Oc2cc(N3CC[C@H](O)C3)ccc2S1(=O)=O	none (no result: Beta2AR agonist, GRK2 inh, PP1 inh)
O=c1c(Cc2ccc(Cl)cc2Cl)c(O)ccn1CCCN1CCOCC1	none
CCc1nc2ccc(C(=O)N3CCN(c4ccccc4)CC3)cn2c1N(CCC(C)C)CCN(C)C	none (no result: Beta2AR agonist, GRK2 inh, PP1 inh)
O=C(O)Cc1ccc(O)cc1	none
Cc1cnc(NC(=O)Cc2c[nH]c3ccccc23)s1	GRK2 inh 51.0 | GRK2 inh confirm inactive | Aptamer quench SP inactive
CC(NC(=O)c1cccc(S(=O)(=O)N2CCN(C)CC2)c1)c1ccc(Cl)cc1Cl (configuration not stated)	GRK2 inh 75 | GRK2 inh confirm inactive | Aptamer quench SP inactive
O=C(CSc1nnc(NC(=O)Cc2ccccc2)s1)NCc1ccco1	GRK2 inh 60 | GRK2 inh confirm inactive | Aptamer quench SP inactive
CC(C)(C)OC(=O)N1CCC(c2cc(=O)n3[nH]c(-c4ccc(Cl)cc4)cc3n2)CC1	GRK2 inh 88 | GRK2 inh confirm inactive | Aptamer quench SP inactive
CCOC(=O)c1ccccc1NC(=O)Cc1c(C(=O)O)n(C)c2ccccc12	GRK2 inh 50 | GRK2 inh confirm inactive | Aptamer quench SP inactive
CCOc1cc(S(=O)(=O)n2cc(-c3ccc(F)cc3)c(N)n2)cc(OCC)c1OCC	none
COc1ccc(OCC(O)Cn2c(=N)n(Cc3ccccc3)c3ccccc32)cc1 (configuration not stated)	none
CCOC(=O)/C(C#N)=C\c1cc(C)n(-c2ccccc2)c1C	none
CCN1/C(=C/c2ccc3cc(C)ccc3[n+]2CC)Sc2ccccc21	GRK2 inh 55.0 (no result: Beta2AR agonist) | GRK2 inh confirm inactive | Aptamer quench SP inactive
O=C1Nc2cc(C(F)(F)F)ccc2N2CCCCC12 (configuration not stated)	GRK2 inh 52 | GRK2 confirm 2 inactive | FAM quench CP2 inactive
COCCCNC1=C(C#N)C(=O)NC2(CCCC2)S1	none (no result: Beta2AR agonist, GRK2 inh, PP1 inh)
CCC1CCCCN1Cc1nc2c(c(=O)n(C)c(=O)n2C)n1CCCc1ccccc1 (configuration not stated)	none | GRK2 inh confirm inactive | Aptamer quench SP inactive
O=C(NCC1CCCO1)C1CCCN(Cc2cnn(-c3ccccc3)c2-n2cccc2)C1 (configuration not stated)	none | GRK2 inh confirm inactive | Aptamer quench SP inactive
COc1ccc(C(C#N)=Cc2ccc(N(C)CCC#N)cc2)cc1	none (no result: Beta2AR agonist, GRK2 inh, PP1 inh)
Cc1c(NS(=O)(=O)c2cccc(C(=O)NC(C)c3ccccc3)c2)c(=O)n(-c2ccccc2)n1C (configuration not stated)	none (no result: GRK2 inh, PP1 inh) | GRK2 inh confirm inactive | Aptamer quench SP inactive
CC12C(=O)N(c3ccccc3C(=O)O)C(=O)C1C1C=CC2C1 (configuration not stated)	GRK2 inh 79 | GRK2 inh confirm inactive | Aptamer quench SP inactive
